For assay [1], the system named is Wnt5a (protein binding on small-molecule microarray). The assay is described as follows: small molecules binding Wnt5a protein – biophysical, small-molecule microarray, 635/667 nm fluorescence, primary screen (AID 1142).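 Note: fluorescence read at 667 nm with signal to noise per printed feature.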 The following applies: 635 nm fluorescence, higher = more signal.
A short description of assay [2]: ATP-based viability of Huh7 replicon cells – cell-based, CellTiter-Glo luminescence, basal, 48 h, cytotoxicity control for HCV replication inhibitor project, primary screen (AID 1143).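 Note: Huh7 hepatoma cells carrying a hepatitis C replication reporter with no stimulus; test concentration not given here.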 Conditions: higher = more signal, called active from +8 up or from −8 down. A general note: A replicon is a self-replicating genome or part of one, used to study replication in cells.

Assay [3] in a line: Pseudomonas biofilm growth suppression – PAO1 strain, BacTiter-Glo luminescence, LB-PBS, primary screen (AID 1144). Conditions: P. aeruginosa PAO1 biofilm, 12 h, higher = more signal.
Assay [4] in a line: basal CRE-LacZ reporter activity in PC12 – cell-based, unstimulated, primary screen (AID 1145). Conditions: no forskolin, luminescence, 4.5 h, higher = more signal, called active from +8 up or from −8 down.
Assay [5] can be described thus: forskolin-driven CRE-LacZ activity in PC12 – cell-based, CRE-LacZ reporter, forskolin-stimulated, primary screen (AID 1146).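 Note: PC12 cells with 6xCRE LacZ reporter stimulated by forskolin 10 µM; beta-galactosidase reporter signal reflecting CREB driven transcription.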 The following applies: luminescence, 4.5 h, higher = more signal, called active from +8 up or from −8 down.
For assay [6], the target named is Streptavidin (Streptomyces avidinii) (UniProt P22629). As to the kind of experiment: compounds binding control protein streptavidin – biophysical, small-molecule microarray, 635/667 nm fluorescence, artefact control for SMM compound annotation, primary screen (AID 1147).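 Note: signal reflects streptavidin binding to arrayed compounds as a control protein.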 The following applies: higher = more signal.
The nature of assay [7]: probe aInhba binding on compound microarray – biochemical, small-molecule microarray, 635/667 nm fluorescence, primary screen (AID 1148).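 Note: score merges 667nm spot fluorescence with signal-to-noise for antibody binding to printed compounds.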 The following applies: higher = more signal.
In assay [8] the target is Torsin-1A (Homo sapiens) (UniProt O14656). The assay is described as follows: TOR1A wild-type binding on microarray – cell lysate, small-molecule microarray, lysate, 635/667 nm, primary screen (AID 1149). The following applies: COS7 hTOR1A-WT lysate, 635 nm fluorescence, higher = more signal.
For assay [9] the target is unchanged. The assay is described as follows: torsin A mutant lysate binding on microarrays – cell lysate, small-molecule microarray, COS7 lysate, 635/667 nm fluorescence, primary screen (AID 1150).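 Note: score pools 667 nm emission and signal to noise measuring lysate protein binding.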 The following applies: COS7 hTOR1A mutant lysate, 635 nm fluorescence, higher = more signal.
Assay [10] concerns Sonic hedgehog protein (Shh). The assay is described as follows: Sonic hedgehog microarray binding compounds – biochemical, small-molecule microarray, 635/667 nm fluorescence, primary screen (AID 1151).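 Note: Shh protein binding to compounds spotted on small-molecule microarray slides; score combines spot fluorescence intensity with signal-to-noise across triplicate slides.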 Conditions: 635 nm fluorescence, higher = more signal.
Assay [11] can be described thus: optical density shifts of acrAB sulA E. coli – strain DRC41, OD650, 48 h, E. coli filamentation inducer project, primary screen (AID 1152).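 Note: E. coli MC1000 strain DRC41 lacking acrAB efflux pump and sulA.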 The following applies: higher = more signal, called active from +8 up or from −8 down.
Assay [12] can be described thus: probe aLefty1 binding on compound microarray – biochemical, small-molecule microarray, 635/667 nm fluorescence, primary screen (AID 1153).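 Note: score merges spot fluorescence with signal-to-noise ratio from the scanned slide images.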 Conditions: higher = more signal.
Assay [13] is described as follows: plasmodial surface anion channel blockers, osmotic lysis – cell-based, P. falciparum Indochina, OD700, 1 h, primary screen (AID 1154). Conditions: P. falciparum Indochina infected RBC osmotic lysis, higher = more signal, called active from +8 up or from −8 down.
Assay [14] can be described thus: plasmodial surface anion channel blockers, osmotic lysis – cell-based, P. falciparum Indochina, OD700, 2 h, primary screen (AID 1155).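 Note: lysis reports solute entry through the parasite surface anion channel PSAC.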 The following applies: P. falciparum Indochina infected erythrocytes, higher = more signal, called active from +8 up or from −8 down.
Assay [15] can be described thus: changes in parasitized red cell lysis, either direction – P. falciparum Indochina, OD700, 3 h, PSAC antagonist project, primary screen (AID 1156). Conditions: P. falciparum-infected erythrocytes, osmotic lysis, higher = more signal, called active from +8 up or from −8 down.
A short description of assay [16]: plasmodial surface anion channel blockers, osmotic lysis – cell-based, P. falciparum Indochina, OD700, 18 h, primary screen (AID 1157). The following applies: P. falciparum Indochina infected erythrocytes, osmotic lysis OD700, 18 h; higher = more signal, called active from +8 up or from −8 down.
Assay [17] can be described thus: S6 kinase pathway phospho-S6 level changes – cell-based, A549, cytoblot, luminescence, serum-stimulated, primary screen (AID 1158).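 Note: serum-stimulated A549 lung adenocarcinoma cells; signal is phosphorylated S6 detected by cytoblot immunostaining with HRP secondary.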 Conditions: 5 h, higher = more signal.
For assay [18], the target named is NADPH oxidase 2 (Homo sapiens) (UniProt P04839). The assay is described as follows: compounds shifting NOX2 Amplex Red fluorescence – cell-based, HEK293-NOX2, PMA-stimulated, NOX inhibitor project, primary screen (AID 1159). Note: test concentration not given here. Conditions: 45 min, higher = more signal, called active from +8 up or from −8 down.
Assay [19] deals with NADPH oxidase 4 (Homo sapiens) (UniProt Q9NPH5). As to the kind of experiment: compounds shifting NOX4 Amplex Red fluorescence – cell-based, HEK293-NOX4, tetracycline-induced, NOX inhibitor project, primary screen (AID 1160). The following applies: HEK293-NOX4, Amplex Red H2O2 fluorescence, 45 min; higher = more signal, called active from +8 up or from −8 down.
In assay [20] the target is NADPH oxidase 5 (Homo sapiens) (UniProt Q96PH1). The assay is described as follows: compounds shifting NOX5 Amplex Red fluorescence – cell-based, HEK293-NOX5, NOX inhibitor project, primary screen (AID 1161). The following applies: HEK293-NOX5, ionomycin, 45 min, higher = more signal.

The source made the active and inactive calls. Unless noted, the rule behind the calls is not given here.

NADPH oxidase 4 (Homo sapiens), sequence (Q9NPH5 whole entry, looked up): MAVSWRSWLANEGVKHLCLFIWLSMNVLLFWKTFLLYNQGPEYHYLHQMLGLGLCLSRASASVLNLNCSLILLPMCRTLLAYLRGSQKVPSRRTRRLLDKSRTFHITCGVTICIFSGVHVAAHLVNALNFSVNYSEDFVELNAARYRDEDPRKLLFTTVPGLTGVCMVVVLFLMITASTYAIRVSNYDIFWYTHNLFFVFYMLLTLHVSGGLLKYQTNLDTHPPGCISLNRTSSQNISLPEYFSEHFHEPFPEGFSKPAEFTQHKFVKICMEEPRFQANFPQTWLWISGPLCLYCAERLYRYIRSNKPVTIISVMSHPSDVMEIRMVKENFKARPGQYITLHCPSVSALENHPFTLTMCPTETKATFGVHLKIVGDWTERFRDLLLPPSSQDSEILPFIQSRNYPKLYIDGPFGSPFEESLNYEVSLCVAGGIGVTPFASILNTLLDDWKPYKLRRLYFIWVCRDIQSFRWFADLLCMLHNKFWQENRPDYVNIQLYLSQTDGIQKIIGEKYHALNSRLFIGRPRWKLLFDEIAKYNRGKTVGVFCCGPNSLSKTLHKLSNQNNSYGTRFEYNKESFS
NADPH oxidase 5 (Homo sapiens), sequence (Q96PH1 whole entry, looked up): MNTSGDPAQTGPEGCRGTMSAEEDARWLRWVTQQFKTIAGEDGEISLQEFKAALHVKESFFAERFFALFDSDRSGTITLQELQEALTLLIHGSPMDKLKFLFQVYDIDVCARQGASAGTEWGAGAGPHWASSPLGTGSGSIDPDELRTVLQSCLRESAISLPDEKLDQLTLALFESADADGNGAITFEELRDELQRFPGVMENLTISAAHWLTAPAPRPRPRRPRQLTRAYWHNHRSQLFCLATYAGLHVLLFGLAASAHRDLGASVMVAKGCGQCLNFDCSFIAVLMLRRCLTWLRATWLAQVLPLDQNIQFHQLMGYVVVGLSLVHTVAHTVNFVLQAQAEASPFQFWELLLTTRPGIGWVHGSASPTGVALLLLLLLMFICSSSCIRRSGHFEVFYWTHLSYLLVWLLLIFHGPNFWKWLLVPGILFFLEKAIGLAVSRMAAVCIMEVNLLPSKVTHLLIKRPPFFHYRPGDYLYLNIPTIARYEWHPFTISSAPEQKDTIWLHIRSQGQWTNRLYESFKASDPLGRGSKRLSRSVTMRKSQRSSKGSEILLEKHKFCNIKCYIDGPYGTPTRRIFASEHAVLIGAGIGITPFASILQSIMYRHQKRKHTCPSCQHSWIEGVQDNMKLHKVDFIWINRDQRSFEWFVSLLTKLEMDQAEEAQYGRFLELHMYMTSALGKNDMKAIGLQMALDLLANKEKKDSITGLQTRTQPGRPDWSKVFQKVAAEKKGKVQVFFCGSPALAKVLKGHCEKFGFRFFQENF
Streptavidin (Streptomyces avidinii), sequence (P22629 whole entry, looked up): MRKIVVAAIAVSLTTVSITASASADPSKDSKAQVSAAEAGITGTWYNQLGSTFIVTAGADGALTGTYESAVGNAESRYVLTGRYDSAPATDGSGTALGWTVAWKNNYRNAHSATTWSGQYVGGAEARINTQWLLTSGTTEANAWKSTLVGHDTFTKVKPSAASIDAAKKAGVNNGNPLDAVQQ
Torsin-1A (Homo sapiens), sequence (O14656 whole entry, looked up): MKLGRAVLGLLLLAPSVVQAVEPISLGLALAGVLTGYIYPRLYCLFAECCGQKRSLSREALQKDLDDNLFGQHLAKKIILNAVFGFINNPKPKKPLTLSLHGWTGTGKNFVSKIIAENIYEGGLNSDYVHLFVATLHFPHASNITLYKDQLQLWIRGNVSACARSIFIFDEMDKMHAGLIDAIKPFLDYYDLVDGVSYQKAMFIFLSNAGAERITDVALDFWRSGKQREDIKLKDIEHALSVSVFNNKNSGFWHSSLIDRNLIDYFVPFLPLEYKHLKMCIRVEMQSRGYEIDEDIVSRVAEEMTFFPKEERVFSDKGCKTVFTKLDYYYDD
NADPH oxidase 2 (Homo sapiens), sequence (P04839 whole entry, looked up): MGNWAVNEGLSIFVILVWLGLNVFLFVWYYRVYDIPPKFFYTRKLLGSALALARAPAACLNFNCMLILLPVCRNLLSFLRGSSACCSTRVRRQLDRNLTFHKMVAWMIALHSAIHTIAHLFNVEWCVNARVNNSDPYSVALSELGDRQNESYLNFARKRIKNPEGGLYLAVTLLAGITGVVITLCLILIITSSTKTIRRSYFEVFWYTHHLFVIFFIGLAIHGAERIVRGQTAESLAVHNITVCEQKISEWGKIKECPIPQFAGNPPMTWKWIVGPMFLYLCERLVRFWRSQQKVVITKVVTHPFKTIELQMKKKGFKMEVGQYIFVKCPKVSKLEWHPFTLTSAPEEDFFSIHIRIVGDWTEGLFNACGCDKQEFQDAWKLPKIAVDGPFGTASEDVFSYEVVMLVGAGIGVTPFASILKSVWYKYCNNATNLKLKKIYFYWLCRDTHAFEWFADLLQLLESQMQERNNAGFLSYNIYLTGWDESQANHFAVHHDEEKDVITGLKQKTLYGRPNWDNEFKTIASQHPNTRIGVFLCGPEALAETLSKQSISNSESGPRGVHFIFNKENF

For `COCC(=C=CC[C@@H](O)c1cccc(OCCO)c1)C[C@@H](O)c1ccccn1`, the composite z-score was 0.0068 in [1]; -0.229 in assay [6]; -0.0403 in assay [7]; 0.839 in the assay with Torsin-1A (Homo sapiens) [8]; 0.344 in the assay with Torsin-1A (Homo sapiens) [9]; 1.29 in assay [10]. The compound further gave a composite z-score in assay [12] of 0.0903. Also, the z-score in assay [2] is 0.0726 (inactive); in assay [3], 0.786 (inactive); in assay [4], 0.378 (inactive); in [5], -1.16 (inactive); in [11] it was 0.335 (inactive); in assay [13], 12 (active). Further, the z-score was 1.42 (inactive) in [14]; 0.97 (inactive) in [15]; 0.675 (inactive) in assay [16]; -0.613 in [17]; 1.96 (inactive) in assay [18]; 0.744 (inactive) in [19]. The z-score in assay [20] was 0.254.

On to `CCCCCN1CC=CC23O[C@@H]4/C=C\CCC(C)OC(=O)C4[C@H]2C(=O)N(C(C)CO)[C@@H]3C1=O` (stereo not given in full), for which the composite z-score in assay [1] is -0.105; in [6] it was -0.659; in assay [7] it was -0.0933; with Torsin-1A (Homo sapiens) [8], -1.11; with Torsin-1A (Homo sapiens) [9], -0.742; in assay [10], 1.09. Besides, in assay [12], the composite z-score amounted to 0.0077. Also, the z-score in [2] was 0.28 (inactive); in assay [3], -0.818 (inactive); in assay [4], -1.17 (inactive); in [5], -0.672 (inactive); in [11], 0.585 (inactive); in assay [13] it was 0.901 (inactive). Also, the z-score in assay [14] is -0.356 (inactive); in [15], 0.847 (inactive); in assay [16], 0.355 (inactive); in [17], -0.0749; in assay [18] it was 0.642 (inactive); in assay [19] it was -0.2 (inactive). Besides, the z-score in assay [20] was determined as 1.84.

`COC(=O)C(CC#Cc1ccc2c(c1)[C@]1(C(=O)N2)[C@H](C(=O)Nc2nc3ccccc3s2)[C@H]2C(=O)O[C@H](c3ccccc3)[C@H](c3ccccc3)N2[C@@H]1c1ccccc1OCCO)C(=O)OC`: the composite z-score was 0.573 in [1]; 0.679 in [6]; 0.12 in [7]; 0.25 with Torsin-1A (Homo sapiens) [8]; 0.733 with Torsin-1A (Homo sapiens) [9]; 1.03 in [10]. Besides, in assay [12], the composite z-score worked out at 0.284. Besides, the z-score in assay [2] was -5 (inactive); in assay [3], -0.438 (inactive); in [4] it was 0.389 (inactive); in [5], 0.372 (inactive); in assay [11], -0.839 (inactive); in assay [13], 4.9 (inactive). Further, the z-score in assay [14] is 2.16 (inactive); in assay [15] it was -0.174 (inactive); in assay [16], 1.69 (inactive); in assay [17] it was -0.333; in assay [18], 1.28 (inactive); in assay [19] it was 0.252 (inactive). Moreover, the z-score in assay [20] worked out at 0.774.

As for `COc1ccc(C#Cc2ccc3c(c2)[C@]2(C(=O)N3)[C@H](C(=O)NC[C@H](O)c3ccccc3)[C@H]3C(=O)O[C@H](c4ccccc4)[C@H](c4ccccc4)N3[C@@H]2c2ccc(O)cc2)cc1`, the composite z-score in assay [1] is 0.288; in [6] it was 0.539; in assay [7], -0.128; with Torsin-1A (Homo sapiens) [8], 0.179; in the assay with Torsin-1A (Homo sapiens) [9], 0.587; in assay [10], 1.24. The compound further came in with a composite z-score in assay [12] of -0.0984. For the same compound, the z-score in assay [2] is -2.62 (inactive); in [3], -1.1 (inactive); in [4], -0.141 (inactive); in assay [5] it was -0.301 (inactive); in assay [11], 0.078 (inactive); in assay [13], -0.476 (inactive). The z-score in assay [14] is 0.657 (inactive); in assay [15], -1.03 (inactive); in assay [16] it was 0.909 (inactive); in [17], -0.434; in assay [18], 1.25 (inactive); in [19], 0.118 (inactive). The z-score in assay [20] is -0.339.

With `O=C(CS)NCCCCCCNC(=O)[C@@H]1C[C@@H]2C(=O)NCC(=O)N2[C@@H]1c1cccc(OCCO)c1`, the composite z-score in assay [1] was 0.136; in [6], 0.0478; in assay [7] it was -0.613; with Torsin-1A (Homo sapiens) [8] it was 1.29; with Torsin-1A (Homo sapiens) [9], 1.28; in [10] it was 0.88. Besides, the composite z-score in [12] is -0.887. In addition, the z-score is 0.429 (inactive) in assay [2]; -0.865 (inactive) in assay [3]; -0.252 (inactive) in [4]; -0.695 (inactive) in [5]; 0.74 (inactive) in [11]; 3.29 (inactive) in [13]. Also, the z-score in [14] was 0.156 (inactive); in [15] it was 2.38 (inactive); in assay [16], 0.104 (inactive); in assay [17] it was 0.59; in assay [18], 1.54 (inactive); in [19], 0.845 (inactive). Besides, the z-score in [20] stood at 0.711.
